# A number with no mark means an inactive call. Results filed as inconclusive are left out. The source made the active and inactive calls. Unless noted, calls come from the whole dose curve; as a rule, active = well fitted curve in either direction with a large enough effect (not every such curve was filed as active); inconclusive = small, poorly fitted or top-dose-only effect, or another doubt; inactive = flat fitted curve, though single readings scatter.
# Experiments:
# [1] = target: Lysosomal acid glucosylceramidase (Homo sapiens) (UniProt P04062); test: Glucocerebrosidase-p2 (AID 348; in the data active = potency below about 10 µM; note: potency is the fitted concentration of half-maximal effect); conditions: purified GBA, blue fluorogenic substrate, 40 min
# Sequence of Lysosomal acid glucosylceramidase (Homo sapiens) (P04062 whole entry, looked up): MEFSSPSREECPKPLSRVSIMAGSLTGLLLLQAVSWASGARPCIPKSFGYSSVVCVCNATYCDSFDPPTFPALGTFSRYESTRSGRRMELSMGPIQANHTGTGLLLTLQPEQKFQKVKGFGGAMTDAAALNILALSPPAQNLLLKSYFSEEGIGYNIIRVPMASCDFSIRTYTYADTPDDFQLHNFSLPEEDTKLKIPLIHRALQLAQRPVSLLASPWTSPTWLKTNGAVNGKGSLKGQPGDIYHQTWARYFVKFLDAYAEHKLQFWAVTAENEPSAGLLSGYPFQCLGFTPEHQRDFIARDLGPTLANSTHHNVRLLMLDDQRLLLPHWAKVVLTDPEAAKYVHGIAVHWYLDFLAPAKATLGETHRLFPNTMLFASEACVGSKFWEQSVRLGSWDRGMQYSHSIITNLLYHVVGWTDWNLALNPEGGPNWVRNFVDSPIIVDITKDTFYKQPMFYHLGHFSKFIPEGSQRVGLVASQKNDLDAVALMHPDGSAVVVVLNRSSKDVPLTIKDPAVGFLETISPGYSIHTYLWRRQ
# Method in brief: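 Compounds titrated from 0.6 nM upwards against 0.2 nM enzyme in pH 5.9 citric acid/KH2PO4, taurocholate, tween-20; blue fluorogenic substrate 80 uM, 40 min room temperature, stopped and read Ex 365/Em 440 for AC50.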
# [2] = AP1 Signaling Pathway (AID 357); conditions: ME-180 AP-1-bla reporter, EGF-induced, beta-lactamase ratio, 5 h; at 7.69 µM (top of the series) unless noted; note: % is set by controls: 0 for no effect and ±100 for the full control effect
# Method in brief: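 ME-180 cells with beta-lactamase reporter under AP-1 response element, stimulated with EC50 EGF; compounds tested in titration series, 5 h at 37 °C. CCF4 substrate added 2.5 h at room temperature; 460/530 nm emission ratio gave %activity and AC50.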
# [3] = target: Cytochrome P450 1A2 (Homo sapiens) (UniProt P05177); test: p450-cyp1a2 (AID 410; calls by dose curve; note: potency is the fitted concentration of half-maximal effect;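 for activity change, negative = inhibition: -100% = full effect of reference inhibitor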); conditions: recombinant CYP1A2, luciferin-ME demethylation, luminescence; series mostly up to 11.4 µM
# Sequence of Cytochrome P450 1A2 (Homo sapiens) (P05177 whole entry, looked up): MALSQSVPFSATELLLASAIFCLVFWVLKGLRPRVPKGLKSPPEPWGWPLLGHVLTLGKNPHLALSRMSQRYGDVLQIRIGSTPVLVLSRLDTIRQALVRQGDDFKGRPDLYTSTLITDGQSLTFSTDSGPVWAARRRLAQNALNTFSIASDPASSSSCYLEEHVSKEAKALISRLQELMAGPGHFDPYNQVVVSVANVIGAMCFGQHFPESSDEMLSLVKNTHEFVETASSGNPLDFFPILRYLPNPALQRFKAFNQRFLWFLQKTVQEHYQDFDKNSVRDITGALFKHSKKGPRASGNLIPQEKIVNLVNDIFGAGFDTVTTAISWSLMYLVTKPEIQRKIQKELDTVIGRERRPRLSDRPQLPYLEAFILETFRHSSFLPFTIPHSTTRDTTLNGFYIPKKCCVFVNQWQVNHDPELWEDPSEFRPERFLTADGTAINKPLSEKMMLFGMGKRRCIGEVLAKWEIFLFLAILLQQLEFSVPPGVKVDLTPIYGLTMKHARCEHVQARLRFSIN
# Method in brief: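 Human CYP1A2 (20nM) demethylated Luciferin-ME at its Km (100uM) in 100mM KPO4. After 10 min compound preincubation, NADPH regeneration ran the reaction 60 min at room temperature. Luciferin was read by luminescence, normalized to 57 uM furafylline.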
# [4] = NFAT Signaling Pathway (AID 444); conditions: Jurkat NFAT-bla M1, carbachol, beta-lactamase ratio, 5 h; at 7.69 µM (top of the series) unless noted;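 note: carbachol stimulus at about its EC50 of 1 µM final; % is set by controls: 0 for no effect and ±100 for the full control effect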
# Method in brief: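 Jurkat cells with NFAT-driven β-lactamase reporter and co-expressed M1 receptor, stimulated with carbachol (final 1 uM, ~EC50), compound titration, 5 h at 37 °C. CCF4 loaded 1 h at RT; 460/530 nm ratio gave %activity and AC50.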
# [5] = Stat Signaling Pathway (AID 446); conditions: ME-180 SIE beta-lactamase reporter, IL-6 stimulated, 5 h; at 7.69 µM (top of the series) unless noted;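 note: ME-180 cervical cancer cells given 40 pM IL-6 alongside compound; SIE-controlled beta-lactamase reporter measured as 460/530 nm FRET emission ratio; % is set by controls: 0 for no effect and ±100 for the full control effect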
# Method in brief: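 Reporter line: ME-180 cervical carcinoma, SIE-beta-lactamase. Treatment: compound with 40 pM IL-6, 5 hrs, 37 C, in low-serum OPTI-MEM with 10 mM HEPES pH 7.3. Detection: 460/530 nm fluorescence.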
# [6] = target: Glucocorticoid receptor (Homo sapiens) (UniProt P04150); test: GR-GFP Redistribution (AID 450;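 active = compounds whose dose series gives a full or clear partial fitted curve of increased nuclear translocation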; note: potency is the fitted concentration of half-maximal effect); conditions: U2OS GR-GFP nuclear translocation, laser cytometry, 2 h
# Sequence of Glucocorticoid receptor (Homo sapiens) (P04150 whole entry, looked up, the tested form may be a part): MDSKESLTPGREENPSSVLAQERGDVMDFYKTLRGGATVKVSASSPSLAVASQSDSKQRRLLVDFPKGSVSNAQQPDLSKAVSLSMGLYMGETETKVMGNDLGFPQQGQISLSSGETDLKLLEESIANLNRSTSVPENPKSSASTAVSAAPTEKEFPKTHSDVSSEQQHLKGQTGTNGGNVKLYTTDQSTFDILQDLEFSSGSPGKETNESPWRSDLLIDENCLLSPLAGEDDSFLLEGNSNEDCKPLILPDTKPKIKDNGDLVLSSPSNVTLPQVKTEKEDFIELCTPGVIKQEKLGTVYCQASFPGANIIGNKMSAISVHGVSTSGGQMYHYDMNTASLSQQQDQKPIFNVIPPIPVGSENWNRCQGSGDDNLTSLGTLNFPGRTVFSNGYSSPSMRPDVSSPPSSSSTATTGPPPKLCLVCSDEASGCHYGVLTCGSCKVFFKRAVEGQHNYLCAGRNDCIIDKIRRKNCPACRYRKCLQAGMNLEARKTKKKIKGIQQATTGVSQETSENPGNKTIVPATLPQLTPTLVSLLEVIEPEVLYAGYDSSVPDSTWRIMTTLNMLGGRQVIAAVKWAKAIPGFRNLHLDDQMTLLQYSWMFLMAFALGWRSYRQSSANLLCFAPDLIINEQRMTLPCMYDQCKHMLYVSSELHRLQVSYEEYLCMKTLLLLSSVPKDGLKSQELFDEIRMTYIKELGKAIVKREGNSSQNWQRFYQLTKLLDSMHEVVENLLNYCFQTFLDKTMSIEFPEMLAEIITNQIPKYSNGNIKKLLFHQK
# [7] = target: Glucocorticoid receptor (Homo sapiens) (UniProt P04150); test: GR-EFC Redistribution (AID 451; calls by dose curve; note: potency is the fitted concentration of half-maximal effect); conditions: CHO-K1 GR-EFC translocation, beta-gal luminescence, 2 h
# Method in brief: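 CHO-K1 cells expressing nuclear EA and GR-ED fragments of b-gal; compounds titrated up to 46 uM final, 2 h at 37 C. GR nuclear translocation read as complemented b-gal luminescence after 1 h RT detection.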
# [8] = target: Mitogen-activated protein kinase 10 (Mus musculus) (UniProt Q61831); test: JNK3 AlphaScreen Assay (AID 530); conditions: JNK3 lysate, c-Jun phosphorylation; series mostly up to 11.4 µM;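 note: kinase came from lysate of stimulated human HepG2 cells; signal reports phosphorylation of biotinylated GST-cJun 1-79 at Ser73 with 10 µM ATP; % is set by controls: 0 for no effect and ±100 for the full control effect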
# Method in brief: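 qHTS format: compounds tested as titrations against IL-1beta/TNF-alpha-activated HepG2 lysate JNK3 with biotin-GST-cJun substrate and 10 uM ATP at room temperature. Loss of anti-phospho-cJun AlphaScreen signal indicates inhibition.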
# [9] = target: 3',5'-cyclic-AMP phosphodiesterase 4B (Homo sapiens) (UniProt Q07343); test: qHTS Assay for Inhibitors of PDE-IV (AID 607; active = well fitted activation curve with a large enough effect in the main read-out, with a control signal flat, not every such curve was filed as active; note: % of control where 0% means no effect); conditions: HEK293 ACTOne CNG channel cells, membrane potential fluorescence; series mostly up to 22.9 µM
# Sequence of 3',5'-cyclic-AMP phosphodiesterase 4B (Homo sapiens) (Q07343 whole entry, looked up): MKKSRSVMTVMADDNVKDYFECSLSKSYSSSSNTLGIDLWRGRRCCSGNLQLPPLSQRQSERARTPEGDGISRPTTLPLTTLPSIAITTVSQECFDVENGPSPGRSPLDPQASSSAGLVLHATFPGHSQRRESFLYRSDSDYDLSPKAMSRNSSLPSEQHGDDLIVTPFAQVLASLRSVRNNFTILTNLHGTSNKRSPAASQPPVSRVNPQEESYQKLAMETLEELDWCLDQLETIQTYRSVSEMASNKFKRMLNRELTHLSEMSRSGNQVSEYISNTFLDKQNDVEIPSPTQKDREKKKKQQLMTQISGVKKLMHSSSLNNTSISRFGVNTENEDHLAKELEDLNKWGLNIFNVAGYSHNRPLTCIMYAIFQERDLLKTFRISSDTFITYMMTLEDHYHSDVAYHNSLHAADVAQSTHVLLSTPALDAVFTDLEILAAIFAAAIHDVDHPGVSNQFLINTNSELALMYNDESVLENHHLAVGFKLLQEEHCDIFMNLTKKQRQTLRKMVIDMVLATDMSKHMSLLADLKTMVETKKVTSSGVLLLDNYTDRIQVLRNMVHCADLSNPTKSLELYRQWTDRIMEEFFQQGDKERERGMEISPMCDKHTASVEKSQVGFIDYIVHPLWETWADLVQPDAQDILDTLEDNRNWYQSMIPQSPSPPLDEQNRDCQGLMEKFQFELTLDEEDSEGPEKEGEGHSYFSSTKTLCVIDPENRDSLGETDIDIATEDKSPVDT
# Method in brief: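 Cell-based read-out of cAMP via a modified cyclic nucleotide-gated channel and membrane potential dye (535/590 nm) in HEK293 cells expressing PDE4 endogenously. Compounds tested up to 22.9 uM final; 100 uM RO 20-1724 reference.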
# [10] = target: Cytochrome P450 2D6 (Homo sapiens) (UniProt P10635); test: qHTS Assay for Inhibitors and Substrates of Cytochrome P450 2D6 (AID 891; active = well fitted inhibition curve with a large enough effect; note: nearly all actives have a fitted effect of over 60% in size; note: potency is the fitted concentration of half-maximal effect); conditions: recombinant CYP2D6, luciferin-ME EGE luminescence; series mostly up to 11.4 µM
# Sequence of Cytochrome P450 2D6 (Homo sapiens) (P10635 whole entry, looked up): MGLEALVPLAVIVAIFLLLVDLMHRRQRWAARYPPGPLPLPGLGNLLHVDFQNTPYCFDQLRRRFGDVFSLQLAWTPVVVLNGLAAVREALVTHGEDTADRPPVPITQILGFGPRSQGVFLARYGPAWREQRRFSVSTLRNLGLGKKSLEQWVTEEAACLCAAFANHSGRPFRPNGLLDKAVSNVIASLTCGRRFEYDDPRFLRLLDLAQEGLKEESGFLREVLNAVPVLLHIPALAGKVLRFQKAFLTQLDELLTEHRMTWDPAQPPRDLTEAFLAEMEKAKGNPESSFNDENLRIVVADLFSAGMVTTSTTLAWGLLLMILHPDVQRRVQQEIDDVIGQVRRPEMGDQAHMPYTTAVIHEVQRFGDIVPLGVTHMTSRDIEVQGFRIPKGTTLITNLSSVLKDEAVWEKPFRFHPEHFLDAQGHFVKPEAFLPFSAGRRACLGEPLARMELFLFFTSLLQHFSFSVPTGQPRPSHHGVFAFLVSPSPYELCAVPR
# Method in brief: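 Human CYP2D6 (5 nM) with 30 uM Luciferin-ME EGE (at Km) in 100 mM KPO4, compound preincubated 10 min, then NADPH regeneration system for 60 min at room temperature. Luciferin read by luminescence; normalized to 1.43 uM quinidine.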
# [11] = target: Cytochrome P450 2C19 (Homo sapiens) (UniProt P33261); test: qHTS Assay for Inhibitors and Substrates of Cytochrome P450 2C19 (AID 899; active = well fitted inhibition curve with a large enough effect; note: nearly all actives have a fitted effect of over 60% in size; note: potency is the fitted concentration of half-maximal effect); conditions: recombinant CYP2C19, luciferin-H EGE luminescence; series mostly up to 11.4 µM
# Sequence of Cytochrome P450 2C19 (Homo sapiens) (P33261 whole entry, looked up): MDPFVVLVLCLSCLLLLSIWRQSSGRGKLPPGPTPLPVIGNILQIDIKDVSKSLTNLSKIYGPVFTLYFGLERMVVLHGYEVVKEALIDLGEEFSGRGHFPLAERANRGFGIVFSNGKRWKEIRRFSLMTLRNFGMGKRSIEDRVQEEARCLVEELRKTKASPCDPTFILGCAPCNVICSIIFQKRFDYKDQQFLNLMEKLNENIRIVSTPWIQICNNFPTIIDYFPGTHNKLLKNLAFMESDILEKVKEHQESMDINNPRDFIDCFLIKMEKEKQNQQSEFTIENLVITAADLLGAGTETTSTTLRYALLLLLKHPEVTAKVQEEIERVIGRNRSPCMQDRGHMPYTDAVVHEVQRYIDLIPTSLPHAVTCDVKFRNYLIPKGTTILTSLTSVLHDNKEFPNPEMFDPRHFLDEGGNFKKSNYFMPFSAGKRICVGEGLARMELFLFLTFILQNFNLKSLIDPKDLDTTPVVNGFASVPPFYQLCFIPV
# Method in brief: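 Luminescent read-out of luciferin formed from Luciferin-H EGE (10uM, equal to KM). Enzyme 5nM in 50mM KPO4; compound added, 10 min at 37C, then NADPH regenerating system for 60 min at 37C. Full inhibition defined by 57uM ketoconazole.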
# [12] = qHTS Assay for Identification of Small Molecule Agonists for Hypoxia Response Element Signaling Pathway (AID 914; active = well fitted activation curve with a large enough effect in the signal ratio, with a control signal flat, not every such curve was filed as active; the % refers to the signal ratio; note: % of control where 0% means no effect); conditions: ME-180 (cervical carcinoma) HRE-bla reporter, beta-lactamase ratio, CoCl2, 17 h; activation: stronger effect = higher value
# Method in brief: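 qHTS titration; ME-180 HRE-bla cells; EC50 CoCl2 co-treatment, 17 h at 37 degrees Celsius; CCF4 dye, ex 405nm, em 460nm and 530nm; %Activity from ratio; AC50.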
Structure (SMILES),Potency [1] [µM],"activity change, negative = inhibition [2] [%]",Potency [3],"activity change, negative = inhibition [4]","activity, negative = inhibition [5] [%]",Potency [6] [µM],Potency [7] [µM],Potency [8],Potency [9],Potency [10],Potency [11],"activity change, negative = inhibition [3]",activation [12] [%]
Oc1c(Br)cc(Br)cc1CN(Cc1cc(Br)cc(Br)c1O)C1CCCCC1,> 11.4,6.04,3.16 µM (active),5.11%,-17.9,> 46,> 9.22,inactive,inactive,0.251 µM (active),0.316 µM (active),,
c1ccc(C(CCN2CC3CCC(CC3)C2)c2ccccc2)cc1,> 11.4,2.88,inactive,-81.8% (active),0.0517,> 46,> 9.22,inactive,inactive,0.794 µM (active),,,
N=c1ccn2c(n1)O[C@H]1[C@@H](OP(=O)(O)O)[C@H](CO)O[C@H]12,> 11.4,1.47,,19.9%,-1.19,> 46,> 9.22,inactive,inactive,,inactive,-3.1% [at 2.29 µM],
O=C(O)CSSCC(=O)O,> 11.4,5.08,inactive,15.8%,17.7,> 46,> 9.22,inactive,inactive,inactive,inactive,,
COc1ccc(OC)c(-c2cc(C(=O)O)c3cc4ccccc4cc3n2)c1,> 11.4,4.44,,15.6%,4.07,> 46,> 9.22,inactive,inactive,3.98 µM (active),,-21.4% [at 2.29 µM],
c1ccc2sc(SCCSc3nc4ccccc4s3)nc2c1,> 11.4,8.08,0.794 µM (active),-22.4%,2.32,> 46,> 9.22,inactive,inactive,inactive,,,
CC(C)(C)c1ccc(O)c(CN(Cc2c(O)ccc3ccccc23)C2CCCCC2)c1,> 11.4,-7.92,3.98 µM (active),-10.8%,-13.7,> 46,> 9.22,inactive,inactive,0.794 µM (active),2 µM (active),,2.73
O=C1c2ccccc2C(=O)N1CCCSc1ccccc1,> 11.4,-13.4,1 µM (active),1.88%,-7.77,> 46,> 9.22,inactive,inactive,,0.631 µM (active),,
Nc1ccc2[nH]cc(CCC(=O)O)c2c1,> 11.4,4.94,inactive,4.67%,6.65,> 46,> 9.22,inactive,inactive,,inactive,,
Oc1ccccc1C(Sc1nc2ccccc2s1)Sc1nc2ccccc2s1,> 11.4,10.8,1.26 µM (active),5.9%,-11.5,> 46,> 9.22,inactive,inactive,,3.16 µM (active),,
S=c1c2[nH]cnc2ncn1CCSc1ncnc2nc[nH]c12,> 11.4,-5.47,inactive,23.1%,7.7,> 46,> 9.22,inactive,inactive,,inactive,,
c1ccc2c(CSCc3cccc4ccccc34)cccc2c1,> 11.4,6.44,3.98 µM (active),-28.7%,17.1,> 46,> 9.22,inactive,inactive,,0.126 µM (active),,
Cc1ccc(N(Cc2ccccc2)Cc2ccccc2)cc1,> 11.4,4.21,,-17.4%,3.16,> 46,> 9.22,inactive,inactive,,2 µM (active),-24.2% [at 2.29 µM],
CN(C)CCNCCN,> 11.4,9.73,inactive,16.1%,4.92,> 46,> 9.22,inactive,inactive,,inactive,,
CN(C)CCN(c1ccccn1)c1ccccn1,> 11.4,11.2,inactive,7.47%,11.4,> 46,> 9.22,inactive,inactive,,inactive,,
Cn1c([N+](=O)[O-])cnc1CN1CCN(CCO)CC1,> 11.4,11,,2.86%,10.3,> 46,> 9.22,inactive,inactive,,inactive,9.2% [at 2.29 µM],
O=C(O)CC1(CC(=O)O)Nc2ccccc2SC1=O,> 11.4,-1.59,,5.68%,2.07,> 46,> 9.22,inactive,inactive,,inactive,2% [at 2.29 µM],
Cc1cn(CC[C@H](N)C(=O)O)c(=O)[nH]c1=O,> 11.4,0.888,inactive,-6.68%,16.3,> 46,> 9.22,inactive,inactive,,inactive,,
CCCn1cnc2c(SCC(=O)O)nc(N)nc21,> 11.4,0.287,inactive,-8.4%,-4.97,> 46,> 9.22,inactive,inactive,,inactive,,
Clc1ccc(-c2nnc(-c3cccc4ccccc34)o2)cc1Cl,> 11.4,-2.21,2 µM (active),18.6%,10.3,> 46,> 9.22,inactive,inactive,,inactive,,
CC(=O)CC(=O)Nc1ccc2ccccc2c1,> 11.4,6.48,2 µM (active),11.8%,6.17,> 46,> 9.22,inactive,inactive,,inactive,,
O=C(N[C@@]1(C(=O)O)C[C@@H]1c1ccccc1)c1ccccc1,> 11.4,7.86,inactive,18.8%,10.3,> 46,> 9.22,inactive,inactive,,inactive,,
N#CC(C#N)=CNCCN1CCN(C=C(C#N)C#N)CC1,> 11.4,2.96,,2.39%,3.44,> 46,> 9.22,inactive,inactive,,inactive,-15.5% [at 2.29 µM],
C=C1CCO[C@@]2([C@H](O)[C@@](C)(O)CO)NC(=O)[C@]1(O)NC2=O,> 11.4,5.8,,-4.59%,2.56,> 46,> 9.22,inactive,inactive,,inactive,-4% [at 2.29 µM],
NC(=O)c1csc(-c2ccc(CO)o2)n1,> 11.4,-2.81,inactive,10.7%,13.2,> 46,> 9.22,inactive,inactive,,inactive,,
O=c1[nH]c(=S)c2[nH]c(=O)n(-c3ccccc3)c2[nH]1,> 11.4,12.1,inactive,15.1%,8.32,> 46,> 9.22,inactive,inactive,,inactive,,
CC(C)CNc1nc(N)[nH]c(=O)c1NC=O,> 11.4,9,inactive,-1.94%,7.03,> 46,> 9.22,inactive,inactive,,inactive,,
O=C(CCN1CCCCC1)N1CCc2c([nH]c3ccccc23)[C@H]1c1cccnc1,> 11.4,4.71,,-15.8%,-6.32,> 46,> 9.22,inactive,inactive,,inactive,-19.7% [at 2.29 µM],
CN(C)CCNc1ccccn1,> 11.4,-8.09,inactive,12.6%,3.69,> 46,> 9.22,inactive,inactive,,inactive,,
C[C@@H]1O[C@@H](O)[C@@H](O)[C@H](O)[C@H]1O,> 11.4,-1.53,inactive,13.9%,6.79,> 46,> 9.22,inactive,inactive,,inactive,,

# From PubChem BioAssay (NCATS)
